Source: PubChem BioAssay (NCI)
Several values for one entry are separate records, joined by “and”; a condition that tells them apart may be missing. Equal entries are not always repeated. Compounds without any hit were thinned out: in the full panel of roughly 83,000, 20% have a hit.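 Plates (96-well) were seeded with cells, treated with compound at one concentration, and incubated for 48 hours before percent growth was determined.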 Activity calls are given as the source filed them. Rule for the calls: active = growth percent below 10; inactive = the rest.

tested on: A549/ATCC NSCLC; test: NCI-60 one-dose screen, 48 h (100 = growth as untreated, 0 = no growth, -100 = all killed); conditions: 10 µM unless noted

SMILES	growth
O=c1ccc(Cn2c(C(F)(F)F)cc3c(Cl)ncnc32)c[nH]1	105% (inactive)
CC[C@]12C=CCN3CC[C@]4(C(=C(C(=O)OC)C1)Nc1cc(OC)c([C@@H]5[C@H]6O[C@H]6[C@@]6(CC)CC(C(=O)OC)=C7Nc8cc(O)ccc8[C@@]78CCN5[C@@H]68)cc14)[C@@H]32	17.2% (inactive)
COc1ccc2[nH]cc(-c3cc4nc(-c5cn(C)c6ncccc56)cc(N)n4n3)c2c1	-25.9% (active)
COc1ccc2[nH]c(=O)cc(-n3ncc(C(=O)/C=C/c4cc(OC)c(OC)c(OC)c4)c3C)c2c1	8.31% (active)
COc1ccc(/C=C/c2nc3ccccc3n3c(-c4cccc([N+](=O)[O-])c4)nnc23)cc1	-4.88% (active)
O=C(Nc1ccc(Cl)c(C(F)(F)F)c1)N1CCN(c2cc(-c3cn(-c4ccccc4)nc3-c3cccc(O)c3)ccn2)CC1	14.7% (inactive)
O=C1Nc2ccccc2/C1=C/C(=O)c1cc2ccccc2oc1=O	106% (inactive)
CN1CCN(C(=O)Oc2cc3c(c4ccccc24)[C@H](CCl)CN3C(=O)c2cc3cc(OCCCN4CCC4)ccc3[nH]2)[C@H]2CSSC[C@H]21	4% (active)
NS(=O)(=O)c1ccc(Nc2nc(N/N=C/c3cc(Br)c(O)c(Br)c3)nc(Nc3ccccc3)n2)cc1	97.6% (inactive)
COc1ccc2c(c1)C(Sc1ccc(Cl)cc1)c1c(nc(N)c(C#N)c1N)O2 (configuration not stated)	53.7% (inactive)
CS(=O)(=O)Nc1cccc(-n2c(COc3ccc(OC(F)(F)F)cc3)nc3ccccc32)c1	96.1% (inactive) and 111% (inactive)
OCCn1cc(-c2nc3ccc4[nH]ncc4c3c3c2CCCC3)cn1	26.6% (inactive)
Cn1cc(-c2cc(N)n3nc(-c4c[nH]c5ccc(F)cc45)cc3n2)c2cccnc21	-87.1% (active)
COc1ccc2c(c1)N=c1c-2cc2c(O)[nH]c(=S)n2c1=O	65.8% (inactive)
O=C(NN1C(=O)/C(=C/C=C/c2ccc([N+](=O)[O-])o2)SC1=S)c1ccncc1	-34.7% (active)
Cn1cc(-c2cc(N)n3nc(-c4c[nH]c5ccccc45)cc3n2)c2cc(Br)ccc21	-50% (active)
Cn1cc(-c2cc(N)n3nc(-c4c[nH]c5ccccc45)cc3n2)c2ccccc21	-75.2% (active)
O=C1c2cccc3c(N4CCN(c5ccccc5)CC4)ccc(c23)C(=O)N1c1cccc(-c2nn(-c3ccccc3)cc2-c2nc3ccccc3s2)c1	113% (inactive)
O=C(c1ccc(O)cc1)C1[C@H](c2ccccc2Br)[C@@H](c2ccccc2)NC12C(=O)Nc1ccccc12 (some centres not stated)	22.9% (inactive)

SMILES	growth
COc1ccc(-c2cc(C(=O)N=Nc3c(O)[nH]c4ccc(Cl)cc34)c3ccccc3n2)cc1	-4.4% (active)
CC(C)(C)OC(=O)N1CCC2(CC1)Oc1ccccc1[C@H]1CC(c3ccc(Br)cc3)=NN12	67.4% (inactive)
Cc1cc(C(NC(=O)CCCCCNc2cccc3c2C(=O)N(C2CCC(=O)CC2=O)C3=O)c2cccc(N(C)C)c2)c(O)c2ncccc12 (configuration not stated)	11.7% (inactive)
O=C(c1ccc(O)cc1)C1[C@H](c2ccc(Cl)cc2)[C@@H](c2ccccc2)NC12C(=O)Nc1ccc(Br)cc12 (some centres not stated)	5.99% (active)
Cc1ccc(C(=O)C[n+]2cccc3c4ccccc4ccc32)cc1	23.8% (inactive)
C#CCN(C)CCCOc1ccc(N(CC)C(=O)c2cc(C(C)C)c(O)cc2O)cc1Cl	15.9% (inactive)
O=C(OCCOCCO)N(c1cccc(Br)c1)c1nc(SCCN2CCOCC2)nc2c1cnn2CC(Cl)c1ccc(Br)cc1 (configuration not stated)	15.2% (inactive)
COc1ccc(-c2nc3ccc(-c4nnc(SCC(=O)Nc5ccc(/C(C)=N\O)cc5)o4)cc3[nH]2)cc1	74.2% (inactive)
Clc1ccc2c(NCCNC34CC5CC(CC(C5)C3)C4)ccnc2c1	-33% (active)
CCOc1ccc(-c2cc(-c3cc(C(C)C)c(O)cc3C)nn2-c2ccc(S(N)(=O)=O)cc2)cc1	32% (inactive)
Cc1ccc(N=Nc2c(N)nn3c(-c4cc5cc(Br)ccc5oc4=O)ccnc23)cc1	113% (inactive)
COc1ccc(SC2c3cc(OC)ccc3Oc3nc(N)c(C#N)c(N)c32)cc1 (configuration not stated)	95.8% (inactive)
O=C1Nc2ccc(F)cc2/C1=C/C(=O)c1cc2ccccc2oc1=O	108% (inactive)
COc1ccc2[nH]cc(-c3cc(N)n4nc(-c5c[nH]c6ccccc56)cc4n3)c2c1	1.46% (active)
O=C1Nc2cc(-c3ccc(NS(=O)(=O)c4ccc(F)c(Cl)c4)cc3)ccc2/C1=C/c1ccc[nH]1	3.71% (active)
CCOC(=O)/C(F)=C/C1CC1C1CCN(C(=O)OC(C)(C)C)CC1 (configuration not stated)	78.4% (inactive)
CN1CCN(CCS(=O)(=O)Nc2cc(-c3ccc4ncnc(Nc5ccc(F)c(Cl)c5)c4c3)cnc2Cl)CC1	55.6% (inactive)
N#Cc1cc(-c2ccc3ncnc(N4CCc5cc(F)c(Cl)cc54)c3c2)cnc1N	42% (inactive)
